This is a sample that favours compounds with a hit; in the whole collection about 2.4% have one here.
Pol eta inh-1: qHTS for Inhibitors of Polymerase Eta; DNA polymerase eta (Homo sapiens), Q9Y253; recombinant Pol eta, fluorescent DNA replication assay; Potency, µM (doses to about 114 µM), inactives show top-dose activity change, negative = inhibition, most hits filed as inhibitors; 390,000 compounds, 1.2% hits; note: % is set by controls: 0 for no effect and ±100 for the full control effect
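Pol eta (10 nM) was preincubated with compounds for 15 min at room temperature, after which fluorescent replication substrate (50 nM final) was added to start the reaction. Fluorescence was read kinetically at 0 and 10 min.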
Pol iota inh: qHTS for Inhibitors of Polymerase Iota; Pol iota fluorescent replication assay, 10 min; Potency, µM (highest dose often 115 µM), without a hit: at the highest dose activity, negative = inhibition, most hits filed as inhibitors; 390,000 compounds, 1% hits
Target sequence (Q9UNA4 whole entry, looked up): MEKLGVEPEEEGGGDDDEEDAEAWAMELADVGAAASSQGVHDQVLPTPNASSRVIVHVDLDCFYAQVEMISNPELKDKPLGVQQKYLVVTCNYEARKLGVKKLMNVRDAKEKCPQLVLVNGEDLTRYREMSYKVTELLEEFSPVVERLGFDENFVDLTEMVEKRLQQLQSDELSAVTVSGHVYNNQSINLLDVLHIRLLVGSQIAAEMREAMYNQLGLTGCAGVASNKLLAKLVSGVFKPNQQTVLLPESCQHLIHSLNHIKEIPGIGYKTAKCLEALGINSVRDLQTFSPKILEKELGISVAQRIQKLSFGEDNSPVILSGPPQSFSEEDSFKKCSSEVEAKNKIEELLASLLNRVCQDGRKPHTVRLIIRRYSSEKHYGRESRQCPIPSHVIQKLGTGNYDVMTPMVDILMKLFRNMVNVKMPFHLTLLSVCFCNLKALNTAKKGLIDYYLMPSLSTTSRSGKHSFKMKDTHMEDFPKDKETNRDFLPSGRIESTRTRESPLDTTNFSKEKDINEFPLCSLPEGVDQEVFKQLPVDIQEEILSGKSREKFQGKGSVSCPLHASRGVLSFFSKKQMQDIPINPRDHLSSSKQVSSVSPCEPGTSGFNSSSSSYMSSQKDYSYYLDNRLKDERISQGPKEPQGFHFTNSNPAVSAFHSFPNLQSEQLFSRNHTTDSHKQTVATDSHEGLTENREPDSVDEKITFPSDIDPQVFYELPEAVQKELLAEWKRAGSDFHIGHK
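Fluorescent replication assay read twice, at 0 min and 10 min after adding 50 nM (final) substrate. Enzyme (10 nM) and compounds were first incubated 15 min at room temperature; enzyme-free buffer wells were negative controls.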
POLB inh: qHTS Assay for Inhibitors of DNA Polymerase Beta | Pol beta primer extension/strand displacement, fluorescence kinetic | AID 485314, 2010 | 340,000 compounds, 1.3% hits | Potency, µM (titrated, usually from 114 µM), inactives show at the highest dose activity change, negative = inhibition, usual class: inhibitors; note: % is set by controls: 0 for no effect and ±100 for the full control effect
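Enzyme-only controls used 10 nM Pol beta; buffer lacking enzyme served as negative control. Compound preincubated 15 min, then 50 nM substrate added; 0 and 10 min reads at room temperature.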
Pol kappa inh-1: qHTS for Inhibitors of Polymerase Kappa; DNA polymerase kappa (Homo sapiens), Q9UBT6; purified Pol kappa, fluorescent DNA synthesis assay, 10 min; Potency, µM (highest dose often 107 µM), for inactives: top-dose activity, negative = inhibition, most hits filed as inhibitors; 400,000 compounds, 0.53% hits; note: % is set by controls: 0 for no effect and ±100 for the full control effect
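First, compounds were pin-transferred onto 10 nM Pol kappa. After 15 min at room temperature, substrate was added to 50 nM final. Fluorescence was then measured kinetically at 0 and 10 min.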
TDP1 block: qHTS Assay for Inhibitors of Tyrosyl-DNA Phosphodiesterase (TDP1); recombinant TDP1, AlphaScreen DNA substrate cleavage; AID 485290, 2010; Potency, µM (highest dose often 130 µM), for the others: top-dose activity change, negative = inhibition, usual class: inhibitors; 350,000 compounds, 0.28% hits; note: % is set by controls: 0 for no effect and ±100 for the full control effect; nearly all actives have a fitted effect of over 40% in size
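Tdp1 1 nM final; 15 min RT w/ cpd; substrate 15 nM, 5 min; beads 10 ug/ml, 10 min; AlphaScreen read. Neg ctrl: no enzyme.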
Pol kappa inh-2: qHTS for Inhibitors of Polymerase Kappa: Confirmatory Assay for Cherry-picked Compounds; shares compounds with Pol eta inh-1; purified Pol-kappa, fluorescent strand-displacement substrate; Potency, µM, usual class: inhibitors; 920 compounds, 76% hits
Pol eta inh-2: qHTS for Inhibitors of Polymerase Eta: Confirmatory Assay for Cherry-picked Compounds | shares compounds with Pol eta inh-1 | 2,600 compounds, 64% hits | Pol eta primer extension, TAMRA/BHQ fluorescence, 10 min | AID 720502, 2013 | Potency, µM, actives largely listed as inhibitors
* hit, by the source's call; ! = repeats disagree; [ ] = remark or other dose. Calls come from the whole dose curve; as a rule, active = well fitted curve in the direction sought with a large enough effect; inconclusive = small, poorly fitted or top-dose-only effect, or another doubt; inactive = no such curve, though single readings can be large; an effect the other way counts as inactive or inconclusive. Potency is the fitted concentration of half-maximal effect.

What do the screens show for `O=C(/C=C/c1ccco1)c1cccc([N+](=O)[O-])c1`?
Pol eta inh-1: 20µM*; Pol iota inh: 50µM*; Pol kappa inh-1: inconclusive; Pol eta inh-2: inconclusive

How did O=C(N/N=C/c1cc(Br)c(O)c(Br)c1)c1cc2c(ccc3ccccc32)o1 do in these assays?
Pol eta inh-1: 18µM*; Pol iota inh: inconclusive; POLB inh: inconclusive; Pol kappa inh-1: 20µM*; TDP1 block: -20%; Pol eta inh-2: 85*

What do the screens show for `Cc1ccc(Cl)cc1NC(=O)CCn1cnc2ccccc2c1=O`?
Pol eta inh-1: 45µM*; Pol iota inh: inconclusive; POLB inh: inconclusive; Pol kappa inh-1: -6%[60.1 µM]; TDP1 block: 4%; Pol eta inh-2: 76*

What do the screens show for `Cc1ccc(CCNC(=O)c2ccc(CSCc3ccccc3C)o2)cc1`?
Pol eta inh-1: -23%; Pol iota inh: inconclusive; POLB inh: -24%; Pol kappa inh-1: 2%[60.1 µM]; TDP1 block: 5%

How did Cc1cccc(-n2c(C)cc(C(=O)C(=O)Nc3nncs3)c2C)c1 do in these assays?
Pol eta inh-1: 50µM*; Pol iota inh: 46%; POLB inh: -1%; Pol kappa inh-1: -5%; TDP1 block: 9%; Pol kappa inh-2: inconclusive; Pol eta inh-2: inconclusive

What do the screens show for `COc1ccc([C@H]2OCC3C2CO[C@@H]3c2ccc(OC)c(OC)c2)cc1OC` (stereo partly drawn)?
Pol kappa inh-1: 15%[60.1 µM]; TDP1 block: 11%

How did CCCCS(=O)(=O)N1CCc2nc(COc3ccccc3)c3c(c2C1)CO[C@@H](C)C3 do in these assays?
TDP1 block: 5%[21 µM]

Results for CN(Cc1ccco1)S(=O)(=O)c1nnc(NC(=O)c2ccccc2Cl)s1 ?
Pol eta inh-1: 50µM*; Pol iota inh: inconclusive; POLB inh: inconclusive; Pol kappa inh-1: inconclusive; TDP1 block: 4%; Pol eta inh-2: inconclusive

How did Cc1ccc(-n2c(=O)c3c(c4cc(C)ccc4n3C)n(CC(=O)c3ccc(Cl)cc3)c2=O)cc1 do in these assays?
Pol eta inh-1: -20%; Pol iota inh: 5%; POLB inh: 0%; Pol kappa inh-1: -8%; TDP1 block: 3%

What do the screens show for `Cc1cc(NS(=O)(=O)c2ccc(NC(=O)/C=C/c3ccc(C)o3)cc2)nc(C)n1`?
Pol eta inh-1: 45µM*; Pol iota inh: -67%; POLB inh: 9%; Pol kappa inh-1: -33%; TDP1 block: -14%; Pol eta inh-2: 76*

How did CC(=O)Nc1ccc(S(=O)(=O)Nc2nc3n(n2)C(c2ccccc2)C=C(c2ccc(Cl)cc2)N3)cc1 (stereo not drawn) do in these assays?
Pol eta inh-1: inconclusive; Pol iota inh: -15%; POLB inh: -1%; Pol kappa inh-1: 3%[60.1 µM]; TDP1 block: 5%; Pol eta inh-2: inconclusive

Results for Cc1nc(Nc2nc(-c3ccccc3)cc(=O)[nH]2)nc2ccccc12 ?
Pol eta inh-1: inconclusive; Pol iota inh: 64%; Pol kappa inh-1: -15%; Pol eta inh-2: inconclusive

Results for Cc1nnc(NS(=O)(=O)c2ccc(N=Nc3ccc(N)nc3N)cc2)s1 ?
Pol eta inh-1: 20µM*; Pol iota inh: 16µM*; Pol kappa inh-1: 79µM*; Pol eta inh-2: 48*

High-throughput results from PubChem BioAssay.
